PubChem BioAssay (NCI)
The panel holds about 83,000 compounds, 20% with a hit somewhere; the sample as a whole holds those more often.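 48-hour exposure, single concentration, 96-well plates; percent growth endpoint where 0 means no net growth. Active: below 10.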 A number with no mark means an inactive call. Calls of active or inactive are those of the source.

Tests used:
Test in all cases: NCI-60 one-dose screen, 48 h (100 = growth as untreated, 0 = no growth, -100 = all killed)
Details in all cases: 10 µM unless noted
T-47D breast = tested on: T-47D breast
BT-549 breast = tested on: BT-549 breast
MDA-MB-435 melanoma = tested on: MDA-MB-435 melanoma
SW-620 colon = tested on: SW-620 colon
MCF7 breast = tested on: MCF7 breast
HCT-116 colon = tested on: HCT-116 colon
HCC-2998 colon = tested on: HCC-2998 colon

Row | Structure (SMILES) | growth (T-47D breast) | growth (BT-549 breast) | growth (MDA-MB-435 melanoma) | growth (SW-620 colon) | growth (MCF7 breast) | growth (HCT-116 colon) | growth (HCC-2998 colon)
1 | CCCCCCCCCCCCCCCCS(=O)(=O)Nc1cc(C(=O)NN)cc(C(=O)NN)c1 | 42% | 61.5% | 89.9% | 96% | 72.1% | 71.3% | 48.2%
2 | CCN(CC)c1ccc2nc3c4ccccc4c(=O)cc-3n(-c3ccccc3)c2c1 | -7.93% (active) | -21.7% (active) | -36.3% (active) | 7.92% (active) | -7.24% (active) | -31.7% (active) | -6.62% (active)
3 | CC[C@H](Nc1nc(C)nc(N)c1C#N)c1nc2cccc(NCc3ccc(C(=O)NO)cc3)c2c(=O)n1-c1ccccc1 | 0.805% (active) | 36.6% | 16.8% | -31.5% (active) | 5.42% (active) | 3.59% (active) | 7.75% (active)
4 | Cc1cc(C#Cc2ccccc2)ccc1-n1c(/C=C/c2ccc(F)cc2)nc2ccccc2c1=O | 41% | 90.4% | 66.9% | 47.8% | 38.8% | 46% | 86.6%
5 | CCOC(=O)C1=C(C)NC(SCc2nnc(-c3ccc(Cl)cc3)o2)=NC1c1ccc(Br)cc1 (stereo unspecified) | 48% | 79.8% | 65.1% | 91% | 44.8% | 48.6% | 91.2%
6 | Oc1ccc(Nc2ncnc3c2sc2ncccc23)cc1 | 51% | 47.3% | 36.5% | 44.1% | 18.8% | 27.5% | 69.4%
7 | COC1CC(N)C2OC(c3ccccc3)OCC2O1 (stereo unspecified) | 107% | 106% | 102% | 99.6% | 92.7% | 102% | 102%
8 | N=C(N)c1ccc(-c2ccc(-c3cc(Cl)cc(Cl)c3)o2)nc1 | -66.1% (active) | 91.2% | -78.1% (active) | -82.7% (active) | -67.1% (active) | -74% (active) | -41.9% (active)
9 | NC(N)=N/N=C\c1ccc(OCc2ccccc2)cc1 | 35.7% | 89.3% | 9.55% (active) | 73.9% | 17.3% | 61% | 82.3%
10 | CCCCCCCCCCCCCCCC1=NCC[N+]1(CCO)CCO | 78.8% | 79.6% | 30.7% | 57.6% | 50.5% | 12.1% | 82.5%
11 | Cc1ccc2cc3c(NC(=O)c4cccnc4)nn(C)c3nc2c1 | 69.6% | 97.4% | 95.5% | 92.5% | 81.6% | 86.2% | 91%
12 | Fc1ccc2nc(-c3ccc(-c4noc(-c5ccc(Cl)cc5)n4)cc3)[nH]c2c1 | 92.9% | 93.9% | 105% | 107% | 105% | 95.6% | 106%
13 | Cc1cc(C)c([O-])c(CN(C)CCN(C)Cc2cc(C)cc(C)c2[O-])c1.O=C([O-])c1cccc(C(=O)[O-])n1.[Ti+4] | 28.4% | -0.731% (active) | 6.53% (active) | -19.7% (active) | 17.1% | 4.86% (active) | 5.25% (active)
14 | CCCCCCCCCCCCCCCc1cc(O)ccc1[N+](=O)[O-] | 61.2% | 76.4% | 96.8% | 93.1% | 66% | 64.7% | 104%
15 | COc1cc2nccc(Oc3ccc(NC(=O)C4(C(=O)Nc5ccc(F)cc5)CC4)cc3)c2cc1OC(=O)c1ccc(N)cc1 | 19.5% | 36.1% | 33.2% | 33.5% | 23.8% | 23.1% | 25.8%
16 | O=C(O)c1cn(-c2ccccc2)nc1-c1ccc(O)cc1 | 101% | 99.3% | 103% | 98.5% | 88.7% | 96.4% | 95.5%
17 | COc1cc(/C=C2\C(=O)Nc3ccc(N(C)C)cc32)cc(OC)c1OC | 34.3% | 6.82% (active) | -37.7% (active) | 8.08% (active) | 12% | 13.7% | 49.1%

Row | Structure (SMILES) | growth (T-47D breast) | growth (BT-549 breast) | growth (MDA-MB-435 melanoma) | growth (SW-620 colon) | growth (MCF7 breast) | growth (HCT-116 colon) | growth (HCC-2998 colon)
18 | O=C1c2ccccc2C(=O)c2c1oc1ccc3ccccc3c21 | 23.5% | 70.2% | 91.3% | 91.6% | 21.8% | 62.2% | 99%
19 | O=C(Nc1ccc2ncnc(Nc3ccc(F)c(Cl)c3)c2c1)c1cccs1 | 28.8% | 68.3% | 70.2% | 93.2% | 56.1% | 54.7% | 99.2%
20 | CCCCOc1ncnc2nc[nH]c12 | 107% | 97.6% | 111% | 108% | 96.9% | 101% | 111%
21 | CC(=O)c1cccc(Nc2ncnc3ccc(NC(=O)c4ccco4)cc23)c1 | 77.1% | 96.5% | 83% | 115% | 80.9% | 91% | 111%
22 | O=C(Cn1nncc1CN1C(=O)CSC1=O)Nc1ccc(F)cc1 | 97.8% | 98.8% | 100% | 98.8% | 94.6% | 101% | 96.2%
23 | O=c1[nH]cnc2nc[nH]c12 | 111% | 105% | 93.5% | 105% | 95.4% | 98.1% | 101%
24 | N#Cc1nc(-c2cccc(Br)c2)cc(-c2ccc(Nc3nc(N4CCCCC4)nc(N4CCCCC4)n3)cc2)c1N | -52.6% (active) | -69.5% (active) | -91.7% (active) | -42.3% (active) | 6.98% (active) | -60.4% (active) | 18.2%
25 | COc1ccc(-c2cnc3ccnn3c2-c2cc(OC)c(OC)c(OC)c2)cc1 | 22.2% | 66.7% | -38.5% (active) | 16.1% | 25.4% | 27.5% | 80.8%
26 | COC(=O)c1ccc(NC(N)=NCCC(C)(C)c2ccc(C(F)(F)F)cc2)nc1 | -3.4% (active) | 42.6% | 50.1% | 25% | 10% | 8.17% (active) | -54% (active)
27 | CC[C@H](Nc1nc(N)nc(C2CC2)c1C#N)c1nc2cccc(NCc3ccc(C(=O)NO)cc3)c2c(=O)n1-c1ccccc1 | -5.53% (active) | 33.3% | 7.07% (active) | 11.6% | 4.25% (active) | -59.8% (active) | 0.531% (active)
28 | COc1ccc(NC(=O)/C=C/c2ccc(Cl)c(Cl)c2)cn1 | 71% | 67.1% | 91.1% | 104% | 71.7% | 84.8% | 118%
29 | O=C(Cc1ccc(Nc2ccnc(C(F)(F)F)c2)cc1)N/N=C/c1ccccc1O | 18.4% | 50.2% | 34.7% | 38.3% | 12.9% | 16.1% | 40.5%
30 | CCN(CC)Cc1cc(Nc2ccnc3cc(Cl)ccc23)cc(-c2ccc(Cl)cc2)c1O | 50.9% | 25.4% | 35.4% | 12.3% | 14.8% | 43.4% | 64.3%
31 | COCCn1c(Nc2ccc(C(=O)NO)cc2)nc2ccccc21 | 35.3% | 86.6% | 46% | 29.6% | 61.4% | 19.4% | 73.3%
32 | O=c1c2sc3ccccc3c2nnn1-c1ccc(F)c(Cl)c1 | 45.9% | 81.6% | 72.3% | 62.3% | 63.9% | 19.9% | 68.7%
33 | Cn1c(=O)c2c3c(oc2c2ccccc21)C(=O)c1ccccc1C3=O | 9.7% (active) | 77.4% | 104% | 86.2% | 68.4% | 71.7% | 102%
